The values below come from PubChem BioAssay.

Assay [1] has as its system PRMT1 (protein arginine N-methyltransferase 1). Briefly: PRMT1 binders on small-molecule microarrays, primary screen, biochemical, small-molecule microarray, 635 nm fluorescence (AID 1088).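 Further: binding of Prmt1 protein to compounds spotted on small-molecule microarray slides.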 Particulars: small-molecule microarray binding, higher = more signal.
Assay [2] in a line: yeast growth modulation, basal conditions, primary screen, YJM789 clinical isolate, OD600, 24 h (AID 1089).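 Further: growth of clinical yeast isolate S. cerevisiae YJM 789 seeded 1000 cells per well; test concentration not given here.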 Particulars: S. cerevisiae YJM789 growth, higher = more signal, called active from +8 up or from −8 down.
A short description of assay [3]: fission yeast growth modulation, primary screen, strain 972, OD600, 24 h, no modulator (AID 1090).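 Further: basal condition with compound alone and no growth modifier present; test concentration not given here.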 The conditions noted are these: S. pombe 972 growth, higher = more signal, called active from +8 up or from −8 down.
Assay [4] can be described thus: S. cerevisiae growth modulation with rapamycin, primary screen, strain BY4716, OD600, 96 h (AID 1091). Further: test concentration not given here. Particulars: higher = more signal, called active from +8 up or from −8 down.
The target in assay [5] is Torsin-1A-interacting protein 2 (Homo sapiens) (UniProt Q8NFQ8). Briefly: LULL1 binders on small-molecule microarray, primary screen, cell lysate, human LULL1 lysate, 635/667 nm fluorescence (AID 1092).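 Further: probe is lysate of COS7 cells overexpressing human LULL1; score merges per-feature 667 nm fluorescence with signal-to-noise.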 The conditions noted are these: hLULL1 lysate binding, 635 nm fluorescence, higher = more signal.
Torsin-1A-interacting protein 2 (Homo sapiens), sequence (Q8NFQ8 whole entry, looked up): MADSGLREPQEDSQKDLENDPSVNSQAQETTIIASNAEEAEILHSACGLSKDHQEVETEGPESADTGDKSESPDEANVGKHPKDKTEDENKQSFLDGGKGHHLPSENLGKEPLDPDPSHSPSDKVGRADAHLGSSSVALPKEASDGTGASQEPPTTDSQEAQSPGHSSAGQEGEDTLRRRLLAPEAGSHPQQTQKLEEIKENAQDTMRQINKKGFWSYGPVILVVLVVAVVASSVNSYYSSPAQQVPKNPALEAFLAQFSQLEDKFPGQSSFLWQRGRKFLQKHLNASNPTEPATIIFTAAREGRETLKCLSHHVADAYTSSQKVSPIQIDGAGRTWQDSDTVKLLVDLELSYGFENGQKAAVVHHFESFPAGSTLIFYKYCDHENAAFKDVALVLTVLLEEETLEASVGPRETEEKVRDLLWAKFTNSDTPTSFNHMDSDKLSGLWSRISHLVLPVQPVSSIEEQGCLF
Assay [6] is described as follows: E. coli growth modulation, two-sided OD650, primary screen, E. coli filamentation project, strain DRC41, 24 h (AID 1093).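 Further: MC1000 strain lacking acrAB efflux and sulA so SOS filamentation is blocked; test concentration not given here.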 Particulars: OD650, 24 h, higher = more signal, called active from +8 up or from −8 down.
A short description of assay [7]: small-molecule microarray binders of probe aLefty2, primary screen, biochemical, biotinylated probe, 635/667 nm fluorescence (AID 1094).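 Further: score merges spot fluorescence near 667 nm with spot signal-to-noise ratio.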 The conditions noted are these: higher = more signal.
Assay [8] deals with Noggin (protein binding on small-molecule microarray). Briefly: Noggin binders on small-molecule microarray, primary screen, biochemical, 635/667 nm fluorescence (AID 1095).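 Further: score merges 667 nm feature fluorescence with signal to noise over triplicate slides.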 Particulars: 635 nm fluorescence, higher = more signal.
In assay [9] the target is Neurogenic locus notch homolog protein 3 (Homo sapiens) (UniProt Q9UM47). Briefly: NOTCH3 binders on small-molecule microarray, primary screen, biochemical, 635/667 nm fluorescence (AID 1096). Particulars: NOTCH3 binding, 635 nm fluorescence, higher = more signal.
Neurogenic locus notch homolog protein 3 (Homo sapiens), sequence (Q9UM47 whole entry, looked up): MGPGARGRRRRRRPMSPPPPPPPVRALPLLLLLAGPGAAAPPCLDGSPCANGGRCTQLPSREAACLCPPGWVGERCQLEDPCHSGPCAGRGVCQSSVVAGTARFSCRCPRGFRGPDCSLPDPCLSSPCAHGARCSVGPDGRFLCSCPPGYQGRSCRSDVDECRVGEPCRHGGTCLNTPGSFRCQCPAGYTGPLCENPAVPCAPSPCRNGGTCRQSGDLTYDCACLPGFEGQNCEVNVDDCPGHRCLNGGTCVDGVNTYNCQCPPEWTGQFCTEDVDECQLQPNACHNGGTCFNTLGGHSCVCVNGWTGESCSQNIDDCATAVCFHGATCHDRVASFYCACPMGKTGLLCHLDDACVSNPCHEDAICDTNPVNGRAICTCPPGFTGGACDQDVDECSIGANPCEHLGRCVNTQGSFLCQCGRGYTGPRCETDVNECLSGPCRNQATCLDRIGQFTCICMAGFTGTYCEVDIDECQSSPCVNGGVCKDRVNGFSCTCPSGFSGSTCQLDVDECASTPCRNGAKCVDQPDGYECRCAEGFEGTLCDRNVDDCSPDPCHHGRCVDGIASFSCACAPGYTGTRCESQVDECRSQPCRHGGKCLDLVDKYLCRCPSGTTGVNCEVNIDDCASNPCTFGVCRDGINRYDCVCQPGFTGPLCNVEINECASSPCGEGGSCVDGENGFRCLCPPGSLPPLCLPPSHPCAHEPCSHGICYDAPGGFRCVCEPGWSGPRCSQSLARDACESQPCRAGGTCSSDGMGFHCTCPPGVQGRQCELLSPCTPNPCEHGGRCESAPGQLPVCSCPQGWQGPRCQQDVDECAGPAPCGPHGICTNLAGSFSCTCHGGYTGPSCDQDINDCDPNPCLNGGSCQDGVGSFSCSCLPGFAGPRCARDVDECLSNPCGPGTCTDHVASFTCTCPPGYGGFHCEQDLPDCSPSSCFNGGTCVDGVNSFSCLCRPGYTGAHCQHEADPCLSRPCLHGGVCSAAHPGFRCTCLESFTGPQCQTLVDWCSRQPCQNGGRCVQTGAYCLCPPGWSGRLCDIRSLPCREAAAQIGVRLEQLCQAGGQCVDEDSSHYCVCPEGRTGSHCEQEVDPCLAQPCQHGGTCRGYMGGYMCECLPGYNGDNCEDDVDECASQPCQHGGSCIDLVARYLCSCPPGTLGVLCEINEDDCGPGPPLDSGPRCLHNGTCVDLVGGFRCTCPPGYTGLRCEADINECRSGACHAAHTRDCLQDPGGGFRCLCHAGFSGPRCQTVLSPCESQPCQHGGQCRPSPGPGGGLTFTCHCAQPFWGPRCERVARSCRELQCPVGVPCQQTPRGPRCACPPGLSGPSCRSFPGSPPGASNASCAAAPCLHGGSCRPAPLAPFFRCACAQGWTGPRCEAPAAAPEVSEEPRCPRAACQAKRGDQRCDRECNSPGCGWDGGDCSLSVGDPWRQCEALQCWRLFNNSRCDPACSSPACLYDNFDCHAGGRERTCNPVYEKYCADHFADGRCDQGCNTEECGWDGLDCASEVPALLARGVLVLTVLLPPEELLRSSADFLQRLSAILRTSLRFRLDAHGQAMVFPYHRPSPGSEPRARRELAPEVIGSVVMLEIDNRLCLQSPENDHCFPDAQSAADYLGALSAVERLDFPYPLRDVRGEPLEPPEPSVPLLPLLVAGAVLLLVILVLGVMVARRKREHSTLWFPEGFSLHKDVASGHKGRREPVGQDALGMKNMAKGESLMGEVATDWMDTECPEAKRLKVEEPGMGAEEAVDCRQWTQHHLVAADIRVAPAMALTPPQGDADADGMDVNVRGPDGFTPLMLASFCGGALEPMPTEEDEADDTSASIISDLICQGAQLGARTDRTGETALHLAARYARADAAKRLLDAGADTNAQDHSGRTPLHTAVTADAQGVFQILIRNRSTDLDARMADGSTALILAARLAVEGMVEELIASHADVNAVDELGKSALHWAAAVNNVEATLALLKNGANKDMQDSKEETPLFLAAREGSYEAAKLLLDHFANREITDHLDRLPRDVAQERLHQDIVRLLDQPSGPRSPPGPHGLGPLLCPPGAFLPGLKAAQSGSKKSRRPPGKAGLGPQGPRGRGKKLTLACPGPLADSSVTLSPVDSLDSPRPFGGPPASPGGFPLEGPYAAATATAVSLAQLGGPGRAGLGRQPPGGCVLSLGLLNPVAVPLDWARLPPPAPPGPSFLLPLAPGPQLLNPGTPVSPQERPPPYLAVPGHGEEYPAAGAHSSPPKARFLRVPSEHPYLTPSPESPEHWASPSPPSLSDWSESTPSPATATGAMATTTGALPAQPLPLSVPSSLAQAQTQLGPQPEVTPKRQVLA
A short description of assay [10]: small-molecule microarray binders of probe aEGFR, primary screen, biochemical, biotinylated probe, 635/667 nm fluorescence (AID 1097).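 Further: probe is a biotinylated anti-EGFR antibody binding compounds printed on slides; score combines fluorescence near 667 nm and signal to noise of each spot.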 Particulars: higher = more signal.
Assay [11] concerns Plasmodium falciparum Sir2 (PF13_0152, Sir2A). Briefly: pfSir2 binders on small-molecule microarrays, primary screen, biochemical, small-molecule microarray, 635 nm fluorescence (AID 1098).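 Further: score merges spot fluorescence intensity with its signal-to-noise ratio.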 The conditions noted are these: small-molecule microarray binding, fluorescence 635 nm; higher = more signal.
A short description of assay [12]: small-molecule microarray binders of probe aDKK1, primary screen, biochemical, biotinylated probe, 635/667 nm fluorescence (AID 1099).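 Further: score merges 667nm spot fluorescence with signal to noise across triplicate slides; reference of the scale not given here.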 Particulars: higher = more signal.
The nature of assay [13]: small-molecule microarray binders of probe aCHRDL2, primary screen, biochemical, biotinylated probe, 635/667 nm fluorescence (AID 1100). The conditions noted are these: higher = more signal.
A short description of assay [14]: splicing luciferase reporter signal modulators, primary screen, spliceosome inhibition project, cell-based, HEK293, splice +/- reporter (AID 1101).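 Further: HEK293 cells carrying a splicing-competent luciferase reporter gene; test concentration not given here.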 Particulars: luminescence, 24 h, higher = more signal, called active from +8 up or from −8 down. On the technique in general: Reporter assays use an easily measured gene product as a stand-in for the process of interest.

For assay [15], the target named is Fibroblast growth factor 10 (Homo sapiens) (UniProt O15520). Put plainly: FGF10 binders on small-molecule microarrays, primary screen, biochemical, small-molecule microarray, 635 nm fluorescence (AID 1102). Particulars: FGF10 binding, fluorescence 635 nm, higher = more signal.
Fibroblast growth factor 10 (Homo sapiens), sequence (O15520 whole entry, looked up): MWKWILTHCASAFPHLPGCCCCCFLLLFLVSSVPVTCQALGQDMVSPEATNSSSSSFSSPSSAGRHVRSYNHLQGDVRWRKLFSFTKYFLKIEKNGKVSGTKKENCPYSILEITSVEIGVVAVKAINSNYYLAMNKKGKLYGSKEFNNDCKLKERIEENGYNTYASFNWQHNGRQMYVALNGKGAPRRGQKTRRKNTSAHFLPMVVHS
Assay [16] concerns glycogen synthase kinase-3 (GSK3A per assay name; protocol says GSK3B). Briefly: GSK3 binders on small-molecule microarrays, primary screen, biochemical, small-molecule microarray, 635 nm fluorescence, GSK3A (AID 1103). Further: the record names both GSK3A and GSK3B. Particulars: small-molecule microarray binding, fluorescence 635 nm; higher = more signal.
Assay [17] has as its target Epidermal growth factor receptor (Homo sapiens) (UniProt P00533). Put plainly: EGFR binders on small-molecule microarrays, primary screen, biochemical, small-molecule microarray, 635 nm fluorescence (AID 1104).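 Further: score merges 667 nm emission intensity with spot signal to noise over triplicate slides.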 The conditions noted are these: EGFR binding, higher = more signal.
The target in assay [18] is Follistatin-related protein 3 (Homo sapiens) (UniProt O95633). Briefly: FSTL3 binders on small-molecule microarrays, primary screen, biochemical, small-molecule microarray, 635 nm fluorescence (AID 1105).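 Further: score merges emission near 667 nm and signal to noise per printed spot across three slides.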 The conditions noted are these: FSTL3 binding, higher = more signal.
Follistatin-related protein 3 (Homo sapiens), sequence (O95633 whole entry, looked up): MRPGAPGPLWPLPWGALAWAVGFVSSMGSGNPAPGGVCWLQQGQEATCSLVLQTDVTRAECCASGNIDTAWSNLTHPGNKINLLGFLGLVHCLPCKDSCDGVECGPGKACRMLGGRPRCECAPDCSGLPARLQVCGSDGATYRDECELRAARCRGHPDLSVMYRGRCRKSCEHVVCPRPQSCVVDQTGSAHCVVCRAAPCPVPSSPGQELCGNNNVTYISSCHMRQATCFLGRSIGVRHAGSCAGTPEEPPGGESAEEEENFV
Assay [19] concerns the target Dickkopf-related protein 1 (Homo sapiens) (UniProt O94907). Briefly: DKK1 binders on small-molecule microarrays, primary screen, biochemical, small-molecule microarray, 635 nm fluorescence scan (AID 1106).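 Further: score merges emission near 667 nm with signal to noise over three replicate slides.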 Particulars: DKK1 binding, higher = more signal.
Assay [20] has as its system Inhibin beta A chain (activin A). Put plainly: INHBA (activin A) binders on microarrays, primary screen, biochemical, small-molecule microarray, 635 nm fluorescence scan (AID 1107).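 Further: mouse activin A protein probed at 4.33 µg/mL on printed slides; score merges bound-protein fluorescence near 667 nm with spot signal-to-noise.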 The conditions noted are these: small-molecule microarray binding, higher = more signal.

Active and inactive are the calls of the source.

Dickkopf-related protein 1 (Homo sapiens), sequence (O94907 whole entry, looked up): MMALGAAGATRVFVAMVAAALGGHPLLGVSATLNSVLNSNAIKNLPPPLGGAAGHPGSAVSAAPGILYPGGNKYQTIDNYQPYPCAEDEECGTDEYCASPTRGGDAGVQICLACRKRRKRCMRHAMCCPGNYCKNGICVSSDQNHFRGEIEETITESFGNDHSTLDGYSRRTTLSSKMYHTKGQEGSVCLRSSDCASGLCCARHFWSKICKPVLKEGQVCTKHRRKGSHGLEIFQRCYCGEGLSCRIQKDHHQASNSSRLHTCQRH
Epidermal growth factor receptor (Homo sapiens), sequence (P00533 whole entry, looked up): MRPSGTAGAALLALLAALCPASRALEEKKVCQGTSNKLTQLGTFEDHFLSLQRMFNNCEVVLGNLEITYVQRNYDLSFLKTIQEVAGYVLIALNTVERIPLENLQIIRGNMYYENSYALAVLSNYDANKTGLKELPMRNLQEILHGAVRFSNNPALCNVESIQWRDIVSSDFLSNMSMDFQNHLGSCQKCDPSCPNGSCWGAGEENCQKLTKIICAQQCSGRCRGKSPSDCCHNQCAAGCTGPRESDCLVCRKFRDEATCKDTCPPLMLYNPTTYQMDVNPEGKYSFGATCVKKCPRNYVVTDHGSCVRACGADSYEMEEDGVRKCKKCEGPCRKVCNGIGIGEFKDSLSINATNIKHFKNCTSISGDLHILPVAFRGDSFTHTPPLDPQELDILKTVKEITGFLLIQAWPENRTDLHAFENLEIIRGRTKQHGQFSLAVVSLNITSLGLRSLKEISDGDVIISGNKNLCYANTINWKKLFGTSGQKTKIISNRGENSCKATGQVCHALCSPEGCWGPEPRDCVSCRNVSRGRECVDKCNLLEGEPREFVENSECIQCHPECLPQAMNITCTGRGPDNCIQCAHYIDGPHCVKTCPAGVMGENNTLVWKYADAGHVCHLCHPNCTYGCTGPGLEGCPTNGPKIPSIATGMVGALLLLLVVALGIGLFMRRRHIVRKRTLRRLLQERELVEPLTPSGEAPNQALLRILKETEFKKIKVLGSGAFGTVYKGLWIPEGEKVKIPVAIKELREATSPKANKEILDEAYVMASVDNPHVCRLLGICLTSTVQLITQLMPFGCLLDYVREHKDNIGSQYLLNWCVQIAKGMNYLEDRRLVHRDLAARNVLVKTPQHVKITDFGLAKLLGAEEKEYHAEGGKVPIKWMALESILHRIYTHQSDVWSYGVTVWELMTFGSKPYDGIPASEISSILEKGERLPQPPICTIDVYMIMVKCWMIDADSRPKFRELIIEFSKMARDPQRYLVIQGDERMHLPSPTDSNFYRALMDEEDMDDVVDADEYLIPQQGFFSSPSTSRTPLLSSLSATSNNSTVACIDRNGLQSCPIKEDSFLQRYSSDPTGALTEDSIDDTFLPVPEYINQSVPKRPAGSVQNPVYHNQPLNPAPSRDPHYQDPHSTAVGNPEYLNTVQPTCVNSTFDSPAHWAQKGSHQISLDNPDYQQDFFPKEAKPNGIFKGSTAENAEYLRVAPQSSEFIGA

On to `COC(=O)CC=C[C@@H](C)[C@@H](C=NOCC[C@@H]1C=C[C@H](OC(C)=O)[C@@H](COC(C)=O)O1)NS(=O)(=O)c1ccc(C)cc1`, for which the composite z-score was 0.477 in assay [1]; -0.0098 in [5]; 0.135 in assay [7]; 0.706 in [8]; -0.213 in assay [9]; 0.0511 in assay [10]. The composite z-score in assay [11] is 0.133; in assay [12], -0.322; in assay [13] it was -0.331; in assay [15] it was -0.183; in assay [16], 0.328; in assay [17] it was 0.736. In addition, the results for the composite z-score in assay [18], in assay [19] and in [20] were 0.0237, 0.316 and 0.46, respectively. Also, the z-score is 0.787 (inactive) in assay [2]; 0.466 (inactive) in assay [3]; -0.448 (inactive) in assay [4]; 0.545 (inactive) in [6]; -0.43 (inactive) in [14].
As for `C=CC[C@@H]1C=C[C@H](ON=C(C)CCC(=O)OC[C@H]2O[C@H](c3ccccc3)C=C[C@@H]2Oc2ccc(OC)cc2)[C@@H](CO)O1`, the composite z-score was 0.12 in [1]; -0.177 in assay [5]; -0.209 in assay [7]; 0.185 in assay [8]; -1.3 in assay [9]; -0.172 in assay [10]. Further, the composite z-score in [11] is 0.892; in [12] it was -0.347; in assay [13] it was -0.524; in assay [15], -0.196; in assay [16], -0.855; in [17], -0.382. Besides, the composite z-score in assay [18] was -0.532; in assay [19], 0.0305; in assay [20], 0.837. For the same compound, the z-score in assay [2] is 0.0343 (inactive); in [3], -0.212 (inactive); in [4], 0.261 (inactive); in assay [6], 0.358 (inactive); in [14], -0.393 (inactive).
Turning to `CC(C)CON=C1C[C@@H](O)[C@@H](O)[C@@H]2[C@@H]3C(=O)N(c4cccc(Oc5ccccc5)c4)C(=O)[C@@H]3CC[C@@H]12`, the composite z-score in [1] is 1.4; in assay [5], 1.86; in assay [7], -0.131; in assay [8] it was 1.02; in assay [9], 0.046; in [10], -0.109. The composite z-score in assay [11] is 1.13; in [12], -0.277; in assay [13], -0.446; in [15], 0.746; in [16], 0.789; in [17], 0.368. The composite z-score in assay [18] was 0.348; in assay [19] it was 0.195; in assay [20], -0.163. Besides, the z-score in assay [2] was -1.57 (inactive); in assay [3] it was 0.174 (inactive); in assay [4], -0.827 (inactive); in assay [6], -0.961 (inactive); in assay [14], -1.24 (inactive).
On to `C#CCCCON=C1C[C@@H](O)[C@@H](O)[C@@H]2[C@@H]3C(=O)N(c4cccc(Oc5ccccc5)c4)C(=O)[C@@H]3CC[C@H]12`, for which the composite z-score in assay [1] is -0.684; in assay [5] it was -0.204; in [7] it was -0.172; in assay [8], -0.738; in assay [9], -0.581; in assay [10], -0.213. Also, the composite z-score was 1.06 in [11]; -0.406 in [12]; 0.155 in [13]; -0.948 in [15]; -1.56 in assay [16]; -0.356 in assay [17]. In addition, the composite z-score in assay [18] is -0.845; in assay [19] it was -0.557; in assay [20], -0.69. Also, the z-score in assay [2] is 0.74 (inactive); in assay [3] it was 0.202 (inactive); in assay [4], -0.284 (inactive); in assay [6], 0.676 (inactive); in assay [14] it was -0.558 (inactive).
As to `COC(=O)[C@H](C)NC(=O)CCC1CC(OC(=O)NCc2ccc3c(c2)OCO3)CC2(CCCC(COC(=O)NCc3cccc(C(F)(F)F)c3)O2)O1` (stereo not given in full), the composite z-score in assay [1] was 1.42; in [5] it was 1.65; in assay [7] it was -0.0096; in [8], 0.186; in [9] it was 0.524; in assay [10], -0.0644. For the same compound, the composite z-score in assay [11] was 1.02; in assay [12], 0.114; in assay [13], -0.289; in assay [15], 0.818; in assay [16], 0.622; in assay [17] it was 0.223. The results for the composite z-score in assay [18], in assay [19] and in [20] were 1.14, 0.235 and -0.0499, respectively. In addition, the z-score was -1.04 (inactive) in assay [2]; 0.0536 (inactive) in assay [3]; 0.253 (inactive) in [4]; -0.15 (inactive) in assay [6]; 0.562 (inactive) in assay [14].
